According to PubChem BioAssay AID651558 (National Center for Advancing Translational Sciences (NCATS), 2012):
Hit rate of the full screen: of about 1,200 compounds, about 480 (40%) were called active. Not shown: some 29% with an inconclusive outcome. Calls follow the shape of the dose curve; as a rule, active = well fitted inhibition curve with a large enough effect; inconclusive = small, poorly fitted or top-dose-only effect; inactive = no such curve, though single readings can be large or run the other way. This is one part of the list.

Assay: qHTS Assay to Find Inhibitors of Chronic Active B-Cell Receptor Signaling: Hit Validation in Primary Screen; also: nearly all actives have a fitted effect of over 75% in size
Conditions: ABC-DLBCL IkB-luc/CBR ratio luminescence, 4 h; series mostly up to 46.1 µM
Outline: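 Concentration series (3 nM to 46 uM) tested on TMD8 cells induced with doxycycline for 4 h. Filter-corrected green (IkBa fusion) over red (unfused) luciferase signal; Data were normalised to 10 uM MG-132 and untreated cell wells.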
Potency is read from the fitted curve at half-maximal effect.

Question: With `COc1cc(OC)cc(C(=O)NCC(=O)Nc2ccc(-c3ccccc3)cc2)c1` as the compound, how does the Potency read?
Answer: Its Potency is 20.6 µM (active).

Question: Which Potency does the source give for `Cc1ccc(/C=N/NC(=O)c2n[nH]c3c2CCCC3)cc1` here?
Answer: Its Potency is 0.206 µM (active).

Question: Which Potency does the source give for `CCOC(=O)C(C)Oc1cccc2c(=O)n(CC(=O)NCc3ccc(F)cc3)ccc12` (stereo unspecified) here?
Answer: The Potency was 2.59 µM (active).

Question: Which Potency does the source give for `COc1ccc(N(CC(=O)NC2CCCC2)C(=O)Cn2nnc(-c3ccc(OC)c(OC)c3)n2)c(OC)c1` here?
Answer: Its Potency is “inactive”.

Question: For `CCCN1C(=O)C(=O)c2cc(Cl)ccc21`, which Potency is on record?
Answer: The Potency was 18.4 µM (active).

Question: With `C=CCn1c(O)c(N=NC(=S)Nc2ccccc2F)c2cc(S(=O)(=O)N3CCOCC3)ccc21` as the compound, how does the Potency read?
Answer: The Potency was “inactive”.

Question: Which Potency does the source give for `CCOC(=O)c1[nH]c(C)c(C(=O)c2ccc(C)cc2)c1C` here?
Answer: The Potency was “inactive”.

Question: Which Potency does the source give for `C#CCOc1ccc(C2C3=C(COC3=O)Nc3cc4c(cc32)OCO4)cc1OC` (stereo unspecified) here?
Answer: Its Potency is 0.146 µM (active).

Question: With `Cc1cc(C)c2nc(SCC(=O)N3CC(=O)Nc4ccccc43)c(C#N)cc2c1` as the compound, how does the Potency read?
Answer: The Potency was 3.66 µM (active).

Question: For `C=CCn1c(O)c(N=NC(=S)Nc2ccccc2C)c2cc(S(=O)(=O)N3CCOCC3)ccc21`, which Potency is on record?
Answer: The Potency was “inactive”.

Question: With `COc1ccc(-c2nn(-c3ccccc3)cc2/C=N/NC(N)=S)cc1OC` as the compound, how does the Potency read?
Answer: Its Potency is 20.6 µM (active).

Question: With `COc1cc(C2=NOC(C(=O)NCc3ccc(F)cc3)C2)cc(OC)c1OC` (stereo unspecified) as the compound, how does the Potency read?
Answer: Its Potency is 4.61 µM (active).

Question: With `N#CC(C(=S)Nc1ccccc1)c1nc2ccccc2[nH]1` (stereo unspecified) as the compound, how does the Potency read?
Answer: The Potency was “inactive”.

Question: With `CCC1=Nc2cc(C(=O)NCc3ccco3)ccc2Sc2ccc(Cl)cc21` as the compound, how does the Potency read?
Answer: Its Potency is 2.91 µM (active).

Question: Which Potency does the source give for `Cc1ccc(COC(=O)c2cc([N+](=O)[O-])ccc2N2CCOCC2)cc1` here?
Answer: Its Potency is 5.8 µM (active).

Question: Which Potency does the source give for `CC1=C/C(=N\NC(=S)NCc2ccccc2)CC1` here?
Answer: Its Potency is “inactive”.

Question: For `COc1cc2c(c(OC)c1OC)-c1ccc(OC)c(=O)cc1[C@@H](N(C)CC#CCO)CC2`, which Potency is on record?
Answer: Its Potency is 0.259 µM (active).

Question: Which Potency does the source give for `COc1cccc(CSc2nc3ccccc3cc2C=O)c1` here?
Answer: The Potency was 2.59 µM (active).

Question: With `CCCC1=Nc2cc(C(=O)NCCCOCC)ccc2Sc2ccccc21` as the compound, how does the Potency read?
Answer: Its Potency is 1.03 µM (active).

Question: Which Potency does the source give for `Cc1ccc(/C=N/NC(=O)C2COc3ccccc3O2)s1` (stereo unspecified) here?
Answer: The Potency was 23.1 µM (active).

Question: Which Potency does the source give for `CC(C)n1c(SCC(=O)Nc2ccccc2)nc2c1c(=O)n(C)c(=O)n2C` here?
Answer: Its Potency is 18.4 µM (active).

Question: Which Potency does the source give for `COc1cc(C(=O)NNC(=S)Nc2ccc(S(N)(=O)=O)cc2)cc(OC)c1OC` here?
Answer: The Potency was “inactive”.

Question: For `COc1ccc(CNC(=O)/C(C#N)=C/c2cccc(OC)c2OC)cc1`, which Potency is on record?
Answer: Its Potency is 18.4 µM (active).

Question: Which Potency does the source give for `COc1cc2c(cc1OC)C(/C(C#N)=N\O)=NC(C)(C)C2` here?
Answer: Its Potency is “inactive”.

Question: For `C=CCOc1c(OC)cc(/C=N/Nc2cccc(C(=O)O)c2)c(Br)c1Br`, which Potency is on record?
Answer: Its Potency is 2.91 µM (active).

Question: Which Potency does the source give for `CCOCCCNC(=O)c1ccc2c(c1)N=C(CC)c1cc(Br)ccc1S2` here?
Answer: The Potency was 0.259 µM (active).

Question: Which Potency does the source give for `NNC(=O)c1cc2cc(OC(F)(F)F)ccc2[nH]1` here?
Answer: Its Potency is “inactive”.

Question: For `COc1cc2cnc(-c3ccccc3)cc2cc1OC`, which Potency is on record?
Answer: The Potency was 20.6 µM (active).

Question: For `O=C(CSc1cccc[n+]1[O-])c1ccc(-c2ccccc2)cc1`, which Potency is on record?
Answer: Its Potency is “inactive”.

Question: Which Potency does the source give for `COc1ccccc1N1CCN(C(=O)c2cc(=O)c3cc(C)cc(C)c3o2)CC1` here?
Answer: The Potency was 1.03 µM (active).

Question: With `Cc1nn(CCC(=O)NNC(=S)NCC(C)C)c(C)c1Br` as the compound, how does the Potency read?
Answer: Its Potency is “inactive”.

Question: For `CCOc1ccc2[nH]c(C(=O)N/N=C/c3ccc(OC)cc3)cc2c1`, which Potency is on record?
Answer: Its Potency is 2.91 µM (active).

Question: With `Cc1cccc(C(=O)N[C@H](C(=O)Nc2nc3ccccc3[nH]2)C(C)C)c1` as the compound, how does the Potency read?
Answer: The Potency was 3.26 µM (active).

Question: For `COc1ccc(-c2cc(C(=O)N/N=C(\C)c3cccnc3)c3ccccc3n2)cc1`, which Potency is on record?
Answer: Its Potency is “inactive”.

Question: For `S=C(Nc1ccccc1)Nc1nccs1`, which Potency is on record?
Answer: Its Potency is “inactive”.

Question: Which Potency does the source give for `CCOc1ccc2c(c1)C(C)=CC(C)(C)N2S(=O)(=O)c1ccc(C)cc1` here?
Answer: Its Potency is 3.26 µM (active).

Question: Which Potency does the source give for `COC(=O)c1cc(C(=O)N2CCN(c3cccc(Cl)c3)CC2)cc([N+](=O)[O-])c1` here?
Answer: The Potency was 5.8 µM (active).

Question: With `COc1ccc(CNc2nc(NCc3ccc(OC)cc3)c3ncn(C4CCCC4)c3n2)cc1` as the compound, how does the Potency read?
Answer: The Potency was 2.31 µM (active).

Question: For `O=[N+]([O-])c1ccc(O)c2ncccc12`, which Potency is on record?
Answer: Its Potency is “inactive”.

Question: With `O=C(CCl)Nc1cccc(S(=O)(=O)NC2=NCCCCC2)c1` as the compound, how does the Potency read?
Answer: The Potency was 8.2 µM (active).

Question: For `ClC(Cl)(Cl)c1nc2ccccc2n2nncc12`, which Potency is on record?
Answer: Its Potency is 18.4 µM (active).

Question: With `COc1cc(OC)cc(C(=O)N2CC(=O)Nc3ccccc32)c1` as the compound, how does the Potency read?
Answer: The Potency was 14.6 µM (active).

Question: Which Potency does the source give for `COc1ccc(-c2c/c(=N\c3nc(-c4ccccc4)c(C)s3)c3ccccc3o2)cc1O` here?
Answer: The Potency was 8.2 µM (active).

Question: Which Potency does the source give for `CC1=NN(C(N)=S)C(=O)C1N=Nc1ccc(C)c(Br)c1` (stereo unspecified) here?
Answer: Its Potency is “inactive”.

Question: For `Cc1cccc(C)c1NC(=O)CNC(=O)CNC(=O)Cc1cccc2ccccc12`, which Potency is on record?
Answer: Its Potency is “inactive”.

Question: With `N#Cc1ccccc1NC(=O)c1cccc(COc2ccc(Cl)cc2Cl)c1` as the compound, how does the Potency read?
Answer: The Potency was “inactive”.

Question: For `Cc1ccc(C)c(NC(=S)N=Nc2c(O)n(C)c3ccc(S(=O)(=O)N4CCOCC4)cc23)c1`, which Potency is on record?
Answer: The Potency was “inactive”.

Question: Which Potency does the source give for `NS(=O)(=O)c1cc(C(=O)OCC(=O)N2CCc3ccccc3C2)ccc1Cl` here?
Answer: Its Potency is “inactive”.

Question: With `O=C(Cc1ccc(-c2ccccc2)cc1)NCc1ccccc1` as the compound, how does the Potency read?
Answer: Its Potency is 0.517 µM (active).

Question: Which Potency does the source give for `C/C(=N\NC(=O)COc1ccc(C(C)(C)C)cc1)c1ccc(N2CCOCC2)cc1` here?
Answer: Its Potency is “inactive”.

Question: For `Oc1c(CN2CCN(c3ccccc3)CC2)cc(Br)c2cccnc12`, which Potency is on record?
Answer: The Potency was “inactive”.

Question: Which Potency does the source give for `CC1=NN(C(N)=S)C(=O)C1N=Nc1ccccc1` (stereo unspecified) here?
Answer: Its Potency is “inactive”.

Question: With `CCOc1cc(-c2cc(-c3ccc(NC(C)=O)cc3)nc(N)c2C#N)ccc1O` as the compound, how does the Potency read?
Answer: The Potency was 20.6 µM (active).

Question: Which Potency does the source give for `COC(=O)c1ccc(C)c(NS(=O)(=O)c2ccc3c(c2)OCCO3)c1` here?
Answer: The Potency was 9.2 µM (active).

Question: With `Oc1cccc(/C=N/Nc2ccc(Cl)nn2)c1O` as the compound, how does the Potency read?
Answer: Its Potency is 14.6 µM (active).

Question: With `COc1cc(Nc2c3c(nc4ccccc24)CCC3)cc(OC)c1OC` as the compound, how does the Potency read?
Answer: The Potency was 18.4 µM (active).

Question: With `Cc1ccc(NC(=S)NNC(C)(C)C)cc1` as the compound, how does the Potency read?
Answer: The Potency was “inactive”.

Question: For `CSc1ccc(COC(=O)c2cc([N+](=O)[O-])ccc2N2CCOCC2)cc1`, which Potency is on record?
Answer: The Potency was 0.58 µM (active).

Question: For `COc1ccc(NC(=S)N/N=C/c2ccc(F)c(F)c2)cc1`, which Potency is on record?
Answer: Its Potency is “inactive”.

Question: For `COc1cc2c(c(OC)c1OC)-c1ccc(OC)c(=O)cc1[C@@H](NC(C)=O)CC2`, which Potency is on record?
Answer: Its Potency is 0.206 µM (active).

Question: With `O=S(=O)(Nc1cccc2cccnc12)c1ccccc1` as the compound, how does the Potency read?
Answer: The Potency was 13 µM (active).

Question: For `CCOc1cc(/C=C2\CN(C)C/C(=C\c3ccc(O)c(OCC)c3)C2=O)ccc1O`, which Potency is on record?
Answer: The Potency was 6.51 µM (active).

Question: Which Potency does the source give for `CCOc1ccc(C(=O)c2cc([N+](=O)[O-])ccc2N2CCOCC2)cc1` here?
Answer: Its Potency is 0.116 µM (active).

Question: For `CC(=O)c1ccsc1-c1c(C)cc2oc(=O)cc(-c3ccccc3)c2c1C`, which Potency is on record?
Answer: The Potency was “inactive”.

Question: For `C/C(=N\NC(N)=S)c1cc(-c2ccccc2)c(-c2ccccc2)s1`, which Potency is on record?
Answer: The Potency was “inactive”.

Question: Which Potency does the source give for `COc1ccc(C2CC(c3c(O)cc(C)oc3=O)=NCCS2)c(OC)c1` (stereo unspecified) here?
Answer: Its Potency is 1.16 µM (active).

Question: With `COc1ccc(/C=C/C(=O)Nc2ccc(-n3nncc3-c3ccc(OC)c(OC)c3)cc2)cc1OC` as the compound, how does the Potency read?
Answer: Its Potency is 2.31 µM (active).

Question: Which Potency does the source give for `CCOc1ccccc1CNS(=O)(=O)c1ccc(-c2cnc(C3CC3)o2)cc1` here?
Answer: Its Potency is 7.31 µM (active).

Question: For `CC(O)c1cccc(-c2ccc(CN3C[C@]4(CO)O[C@@H](CO)C[C@@H]4S3(=O)=O)cc2)c1` (stereo partly specified), which Potency is on record?
Answer: Its Potency is “inactive”.

Question: Which Potency does the source give for `CCOC(=O)c1c(C=O)c2sc(C)cc2n1C` here?
Answer: Its Potency is “inactive”.

Question: For `CC1=Nc2cc(C(=O)NCC3CCCO3)ccc2Sc2ccc(C)cc21` (stereo unspecified), which Potency is on record?
Answer: Its Potency is 7.31 µM (active).

Question: Which Potency does the source give for `CCC(=O)[C@@]1(C)[C@H](C)C[C@H]2[C@@H]3CCC4=CC(=O)C=C[C@]4(C)[C@H]3[C@@H](O)C[C@@]21C` here?
Answer: The Potency was “inactive”.

Question: For `CCCc1nnc(NC(=O)CCC(=O)NCCc2ccc(OC)c(OC)c2)s1`, which Potency is on record?
Answer: Its Potency is “inactive”.

Question: For `COc1ccccc1OCCCN1C(=O)C(=O)c2cccc(C)c21`, which Potency is on record?
Answer: The Potency was “inactive”.

Question: With `CC(/C=C/c1ccccc1)=N\NC(N)=S` as the compound, how does the Potency read?
Answer: Its Potency is “inactive”.

Question: For `COc1cc(OC)cc(C(=O)NCc2cc(C)nc3ccccc23)c1`, which Potency is on record?
Answer: Its Potency is “inactive”.
